# How the values were obtained:
# Assay in all cases: PBM binding z-score (relative to random genomic background probes); higher = stronger binding; sequences stand for … in GC…GCGATTGACAGCGTAGAATGAAGG
# [1] = system: FXR:RXRa (NR concentration 270 nM, RXRa partner concentration 90 nM)
# Summary of the method: (§1)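 Binding buffer was PBS pH 7.4 with 2% milk, 0.02% Triton X-100, 1 mM DTT, 0.2 mg/mL BSA and 0.4 mg/ml salmon testes DNA. In it, ligand-free nuclear receptor dimers were incubated 1 h on custom Agilent 4×180K protein-binding microarrays carrying double-stranded probes. Antibodies against each partner (one per run) detected binding, and z-scores were calculated against random background probes after regression normalization of scanned fluorescence.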
# [2] = system: LXRa:RXRa (NR concentration 270 nM, RXRa partner concentration 90 nM)
# Summary of the method: as §1
# [3] = system: LXRa homodimer (NR concentration 270 nM)
# Summary of the method: as §1
# [4] = system: LXRb:RXRa (NR concentration 270 nM, RXRa partner concentration 90 nM)
# Summary of the method: as §1
# [5] = system: LXRb homodimer (NR concentration 270 nM)
# Summary of the method: as §1
# [6] = system: PPARa:RXRa (NR concentration 270 nM, RXRa partner concentration 90 nM)
# Summary of the method: as §1
# [7] = system: PPARg:RXRa (NR concentration 180 nM, RXRa partner concentration 90 nM)
# Summary of the method: as §1
# [8] = system: PPARg:RXRa 270nM:90nM, anti-RXR (NR concentration 270 nM, RXRa partner concentration 90 nM)
# Summary of the method: as §1
# [9] = system: PPARg:RXRa 30nM:10nM, anti-RXR (NR concentration 30 nM, RXRa partner concentration 10 nM)
# Summary of the method: as §1
# [10] = system: PPARg:RXRa 90nM:30nM, anti-RXR (NR concentration 90 nM, RXRa partner concentration 30 nM)
# Summary of the method: as §1
Sequence,PBM binding z-score [1],PBM binding z-score [2],PBM binding z-score [3],PBM binding z-score [4],PBM binding z-score [5],PBM binding z-score [6],PBM binding z-score [7],PBM binding z-score [8],PBM binding z-score [9],PBM binding z-score [10]
ATCTCTAAGTAAAGATAGTTCAGTGAATGCAAAT,0.825,1.03,0.571,0.658,0.588,0.429,0.449,0.18,0.359,0.14
TCGAGTAGGTTACCAATGGGGCATTCACCTTTCT,0.403,1.81,-0.322,1.57,-0.26,1.55,0.512,1.43,1.26,1.47
GCGACTGGGGCATCAGCAGGCTACCATAACTTAA,-0.662,-0.723,-0.307,-0.378,-1.43,0.138,0.565,0.457,-1.02,-0.389
ATCTCTAGGTAAAATTTCAGTGAATCCCGAGGAT,0.303,0.0302,-0.0647,0.162,1.26,0.181,0.177,0.563,0.504,0.487
CCCACTGGGGCATAAGGTTACCATAAGCCAGCCC,0.325,1.44,-0.234,0.476,-1.1,2.36,3.91,4.26,1.73,3.6
TAGCCTAGGTCATGCGAGCCAGTATAGTGTCGGC,4.25,2.95,0.265,1.8,0.134,3.6,2.35,2.43,0.259,1.24
GCTATTAGTTGAAAGGGCAAGCGAATGATTCTCG,0.532,0.54,-0.0155,0.379,-0.106,2.13,2.5,4.12,2.04,4.08
ACACGGAGGACAAAGGTCAGAGCTACGCCAGTGA,4.18,4.33,1.74,3.36,0.366,5.18,7.55,7.26,5.39,7.07
TCTCGGAGGACACGAAGGTCAGAGCATTCCAGAG,1.29,0.948,0.206,0.97,-0.998,1.88,0.742,1.63,2.05,1.74
CCTTAAGGGTCACTCCAGGTTATAGCATCGGAGT,6.75,7.97,3.36,5.9,0.565,5.33,4.86,5.1,2.01,4.34
CAAACTAGGTCAAGGCCAAAGTCGGTTTGTGCCA,3.98,2.52,0.111,1.71,-0.0886,4.91,8.07,6.77,4.34,6.26
CCGAGTAGGTTATGGTGCATTCAGGCAACGGTGA,0.234,0.34,0.363,0.361,0.234,1.52,2.04,3.55,1.15,3.04
CAGCCTAGGTCAGGGCCCGTATAGGAGGAACGTT,1.56,0.731,-0.61,0.395,-1.32,1.72,0.643,0.734,-0.158,0.0498
CCTACTGGGCCAAGGTCCTTGATCAGTCAAAGCA,-2.77,-0.638,-0.83,-0.659,-1.31,0.607,0.83,1.73,-0.152,0.845
TCTTGTAGATCAACAGGGGGTTAAGAAAGATCGA,1.48,2.69,0.266,3.75,8.09,2.75,0.692,2.99,3.73,3.26
TCATATAGGTAACACAGGTGAAAGTCGGCATCTA,1.43,1.43,0.437,1.22,0.437,2.4,2.36,3.3,4.15,3.83
GCTATTAGTTGAAAGGGGAACCGAATGATTCTCG,0.138,0.218,-0.112,-0.0843,-0.157,0.798,1.19,3.07,1.25,2.62
CCTAGCAGTCCAATCTGGGTCACTCAAGGCTTGA,0.349,0.868,-0.0916,0.921,-0.342,2.91,1.73,2.01,-0.0165,1.64
TAGCCTAGGTCATGGCCCAGTATACCACGCGAAC,4.7,3.85,0.774,2.64,-0.293,4.33,4.27,3.99,1.14,2.95
CCGACTGGGGCAAGGTTACCACAACGCACAGCCA,0.0767,0.351,-0.32,0.671,-1.11,1.98,2.91,3.54,1.2,2.55
AGAACGAGGGCACGCTGAGTCGATAGCAGAGTAG,0.534,0.569,-0.415,-0.0914,-1.26,1.98,2.05,1.66,0.0721,0.871
CAAACTAGGGCAAAGGTCAAAGTCGAGCCAACCA,7.07,6.32,4.3,6.01,1.82,7.48,13.2,10.9,12.2,12.5
CCAGACAGGAGAGAAGGTAACTCAGCCTCGATTA,-0.282,-0.227,-0.0445,0.0989,0.0914,-0.133,0.348,-0.148,0.0221,-0.398
TCATATAGGTAAATGCTAGGTGAATGTCCGATCT,0.466,0.779,0.287,0.767,0.0198,1.39,0.932,2.17,3.49,2.66
ATCTCGAGGTAAAGATAGTTCAGTGAATGCAAAT,0.198,5.34,0.132,1.62,0.118,0.727,0.145,0.25,0.14,0.23

Sequence,PBM binding z-score [1],PBM binding z-score [2],PBM binding z-score [3],PBM binding z-score [4],PBM binding z-score [5],PBM binding z-score [6],PBM binding z-score [7],PBM binding z-score [8],PBM binding z-score [9],PBM binding z-score [10]
ACAGACAGGTGAGTGAAGGTAATTCAGCTGGACG,0.214,0.102,-0.0483,-0.196,-0.576,-0.0438,0.499,0.152,-0.212,-0.193
CAAACTAGGTCAAATGTCAAAGTCGAGCCAACCA,5.99,4.61,1.45,3.78,1.49,6.77,11.8,9.72,9.92,10.8
TGATTGAGGTTATAAGATCAGGGAACGTTGCAAA,1.58,1.48,-0.174,1.21,-0.195,2.46,0.965,1.78,0.689,1.56
CGTCCAAGGACAGCAGGTCAGTGAAAGCGACGTG,0.0413,-0.0225,-0.497,-0.229,-1.12,0.599,0.186,-0.344,-0.721,-0.226
TCTTGTAGATCAGGAGGTTAAGAAAGCTGGCCAA,0.046,0.738,0.262,0.752,-0.475,1.46,-0.25,1.8,2.55,2.11
CCTTACGGGTCAAGCTTATAGCACGGGTGGTACG,5.81,3.52,-0.087,3.04,0.0884,4.93,4.12,4.65,1.87,3.43
ATCGAAAGGTCGACGAGGTGAGTACACACCGTTT,4.47,3.65,0.0409,2.84,0.25,4.44,2.84,3.38,1.11,2.41
CAAACTAGGTCAAAGGCCAAAGTCGAGCCAACCA,5.15,3.93,0.637,3.08,-0.153,6.63,11.3,9.98,9.75,10.9
CCAGAAAGGTGAGAAGGTAACTCAGCCTCGATTA,0.521,0.782,-0.167,0.842,-0.293,2.47,1.02,1.49,0.32,0.796
CTCGACAGGTCGTGCTCAGGTGAGTATACCAAAC,0.806,0.431,-0.39,0.643,-0.717,1.59,0.0674,0.515,-0.386,-0.107
ATCTCTAGGTAAGACTCAGCTCAGTGAAGAACGC,0.197,0.324,0.483,-0.157,0.984,-0.198,0.0541,-0.171,0.317,0.109
AGCGAAAGGTCGTGAGGTGAGTATACAGAAAGGC,5.99,3.84,-0.142,3.17,-0.2,5.26,4.55,4.97,1.84,3.25
TAGCCTAGGTCATCGGGCCAGTATAGTACGCATC,4.52,3.33,0.51,2.29,0.0366,3.91,3.13,3.04,0.482,2.16
TCATATAGGTAAAATGTGAAAGTCGGTGTGGTAA,0.975,0.902,0.119,0.595,0.134,2.27,3.1,4.54,4.42,4.95
GTACCAAGGTGCATAGGTCGTTGATGAGTAGGCG,0.192,0.486,0.209,-0.189,-0.908,1.3,1.21,1.88,0.013,1.15
ACTAGCAGGCCAAGTTTGGTTCACTCAAACAAAG,-0.324,-0.317,-0.342,-0.0394,-0.539,0.158,-0.322,-0.162,-0.424,-0.301
TCTTGTAAATCAGCAGGTTAAGAAAGCTGGCCAA,0.256,0.519,-0.233,0.511,-0.113,0.935,-0.661,1.45,3.06,2.45
TCTAGTTGGTCAAAGGTCACACGCTCGAAATGCG,6.24,5.77,4.22,5.45,1.94,6.6,12,10.1,12.1,11.5
CCTACTGGGCTATCAGGTCATTGATATCAACGTT,1.15,0.988,0.914,1.16,-0.189,2.01,1.45,2.47,0.664,2.01
GCGACTGGGGGATCAGCAGGTTACCATAACTTAA,0.383,0.523,0.0867,2.54,5.33,1.5,0.824,1.73,0.24,1.15
ATATGTAGGTTAAGGGTCTTTCAGGTTGGTTCGC,1.3,1.7,0.812,1.77,0.832,4.62,8.46,8.05,6.71,8.67
TCAGACAGGTGAAGGTAACTCATGTACGCAGTCG,0.849,1.03,-0.116,0.964,-0.0252,1.26,0.954,2.14,4.07,2.81
CTACCAAGGTGAACAAGGTCGTTGAGTACTATTC,1.64,1.36,0.0569,1.83,-0.22,2.53,1.04,1.24,0.0413,0.542
CCTAGGAGGACAACAGGAGGTCAGAGCTGCCAGA,1.35,2.17,2.05,1.53,-0.406,2.1,0.818,0.597,-0.229,0.192
